Screening results (PubChem)
This is a sample that favours compounds with a hit; in the whole collection about 1.8% have one here.
NALP3 yeast inh = NALP3 inflammasome inhibitors in reconstituted yeast, primary screen, luminescence, uHTS; Yeast reconstituted NLRP3/ASC/caspase-1, beta-gal luminescence, 24 h; inhibition, % at 10 µM; 330,000 tested, 0.39% active; AID 2825, 2010;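 active = inhibition of 50% or more; inactive = inhibition below 50%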;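 also: plate controls were induced DMSO wells for no effect and uninduced yeast grown without galactose for full effect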
PolyA inh = polyadenylation inhibitors in yeast reporter cells, primary screen, luminescence, S. cerevisiae. S. cerevisiae SKY197-pL101 polyadenylation reporter, beta-gal luminescence; efflux-impaired pdr1/pdr3 knockout yeast; score 100 = 6 SD above DMSO. activity score, % at 12 µM. 300,000 tested, 0.02% active;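 active = lowest replicate activity score at least 50, where 100 means six control SD above control mean; inconclusive = lowest score under 50 but half or more replicates reach 50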;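 also: yeast exposed to compound for 9 h at 30 °C; higher score means more reporter readthrough which indicates perturbed polyadenylation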
NALP1 inh = NALP1 inflammasome inhibitors in reconstituted yeast, colorimetric, S. cerevisiae, triplicate retest; S. cerevisiae NALP1/ASC/caspase-1 growth, X-gal OD620, 72 h; inhibition, % at 10 µM; 280,000 tested, 0.61% active; AID 2071, 2009; in the data active = inhibition mostly above about 24%, no sharp cut-off; inactive = mostly below about 32%
SUMO Mot1 rescue = yeast Mot1-301 growth rescue at high temperature, primary screen, SUMOylation pathway inhibitor project, S. cerevisiae, ATP luminescence, 38.5C. S. cerevisiae Mot1-301 growth rescue; percent above DMSO median, 100 means doubled. growth rescue, % at 18.8 µM. 320,000 tested, 1% active;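 active = every valid replicate shows activation above 250% relative to neutral control wells; inactive = the rest, any valid replicate at or below 250%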;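 also: OY570 slx delta 5 strain wells were the positive control but not used for scaling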
* hit, by the source's call; ? = inconclusive; . = not tested or not shown.

SMILES | NALP3 yeast inh | PolyA inh | NALP1 inh | SUMO Mot1 rescue
CC(C)(C)CN1CCN(Cc2c[nH]c3ccccc23)CC1CCO (stereo unspecified) | 3 | -9 | -20 | 7
COc1cc(C(=O)N2CCN(c3ccccc3O)CC2)ccc1OCC(=O)N1CCOCC1 | 5 | . | . | -6
O=C1C=CC(=O)N1CCNc1ncc(C(F)(F)F)cc1Cl | -46 | -105 | 55* | .
Cc1ccc(NC(=O)C2CCCN2C(=O)NC2CCCCC2)cc1 (stereo unspecified) | 21 | -8 | 25* | -14
CCOC(=O)c1c(N)nn(C(=O)C(C)C)c1-c1ccccc1 | 2 | 7 | 38* | 2
O=C(Cn1cncn1)c1ccccc1Br | 7 | 9 | 4 | 357*
COc1ccc(NC(=O)COc2nc(N(C)C)nc(N(C)C)n2)cc1 | 20 | 3 | 28* | -3
O=[N+]([O-])c1ccc(OCC(O)CN2CCN(c3ccccc3F)CC2)cc1 (stereo unspecified) | 23 | -4 | 46* | 34
CC(C)N1CCC(NC(=O)Nc2ccc3c(c2)OCO3)CC1 | 17 | -20 | 8 | 12
CC(C)Cn1cnc2sc3c(c2c1=N)CCCC3 | 16 | 25 | 40* | 4
CC(C)(C)c1nc2c(C#N)c(-c3ccc(Cl)cc3)ccn2n1 | 18 | 2 | 38* | 187
O=C(CSCCc1ccccn1)Nc1ccc(Br)cn1 | 12 | 18 | -6 | 39
OCC1(CC2CCCCO2)CCN(C/C=C/c2ccccc2)CC1 (stereo unspecified) | 11 | -10 | 39* | 21
Cc1nc2sc3c(c2c(=N)n1N)CCCC3 | 18 | 5 | -2 | 9
NC(=O)c1nsc(C(=O)N(Cc2cccnc2)C(C(=O)NC2CCCC2)c2ccc(F)cc2)c1N (stereo unspecified) | 22 | -6 | 5 | 20
Cc1cc(NC(=O)Nc2ccc(F)cc2)no1 | 37 | -1 | 1 | -1
Cn1nnnc1Sc1ncnc2scc(Br)c12 | 38 | . | . | 342*
O=Nc1c(O)c2ccccc2c2ccccc12 | . | -17 | . | 664*
NC(=O)c1sc(=S)n2c1[nH]c(=O)c1sccc12 | -1 | 7 | 1 | 730*
Cc1nn(-c2ccccc2)c(N)c1C(c1ccc(C(C)C)cc1)c1c(C)nn(-c2ccccc2)c1N | -2 | 9 | . | 409*
COc1ccccc1Cn1c(C(C)C)nc2ccccc21 | 0 | -13 | -4 | 16
Cc1ccc(S(=O)(=O)N2CCCOC2CNC(=O)C(=O)NCCN2CCOCC2)cc1 (stereo unspecified) | -1 | 3 | 13 | 1
O=C(CCCCCNC(=O)N1CCn2c1nc1ccccc12)N[C@H](C(=O)O)c1ccccc1 | 1 | -7 | 12 | -6
Oc1[nH]c(N=C2N=c3ccccc3=N2)c2ccccc12 | . | -21 | 4 | 293*
C#CCOCCOCCOCCNc1nc(N2CCN(C(=O)[C@H](CCC(=O)O)n3cc([C@@H](N)[C@H](C)CC)nn3)CC2)nc(N2CCN(C(=O)[C@H](CCC(=O)O)n3cc([C@@H](N)CCSC)nn3)CC2)n1 | 7 | . | . | 6
SMILES | NALP3 yeast inh | PolyA inh | NALP1 inh | SUMO Mot1 rescue
CCOC(=O)N1CCN(c2c(NCCCN(CC)CC)c(=O)c2=O)CC1 | 12 | 24 | 45* | 8
COc1ccc2c(c1)OC[C@H]1[C@H]2N2C(=O)c3ccc(C)cc3NC(=O)[C@@]2(C)[C@H]1c1ccccc1 | 15 | . | . | 356*
O=C(N/N=C/C(Br)=C/c1ccccc1)c1ccncc1 | 20 | -1 | 18 | 100
CCCc1cc(NC(=O)CCl)n(-c2ccccc2)n1 | 12 | 7 | 8 | 8
O=C(Nc1ccccc1C(=O)OCC(=O)N1CCc2ccccc2C1)c1ccco1 | 25 | 11 | 34 | 356*
CCN(CC)CCOC(=O)C(c1ccccc1)c1ccccc1 | 15 | -4 | 15 | -8
CCCN1CN=C(Nc2nc3ccccc3o2)NC1 | 6 | 13 | 21 | -7
O=C(O)CC/C(=N\Nc1ccc([N+](=O)[O-])cc1)c1ccccc1 | 31 | -39 | 4 | 367*
Cn1c(N)c(C(=O)/C=C/c2ccccc2)c(=O)[nH]c1=O | 11 | 10 | 3 | 14
CC(C)(C)c1ccc(Oc2ccc(NC(=O)c3ccco3)cn2)cc1 | 41 | -24 | 2 | 378
CC(=O)c1ccc(N2CCN(C3CCC(C(C)(C)C)CC3)CC2)cc1 (stereo unspecified) | 33 | -10 | -13 | 256*
Fc1ccccc1Nc1nc(N2CCOCC2)nc(N2CCOCC2)n1 | 27 | -29 | 20 | -2
O=C(NNC(=O)c1ccccc1F)c1ccco1 | -3 | 8 | 5 | 2
CN(C)CCN(C(=O)/C=C/c1cccs1)c1nc2c(F)cc(F)cc2s1 | 31 | 5 | 59* | 175
CCCCCn1c2c(c(=N)c3ccccc31)CCC2 | -9 | -5 | 1 | -3
CN1CCN(C(=O)C2=C[C@H](C3CC3)C[C@H](OCc3ccc(CO)cc3)O2)CC1 | 20 | 6 | . | -7
CC(C)=C1C2CCC1C1C(=O)N(NC(=O)COc3ccc(Cl)c(C)c3)C(=O)C21 (stereo unspecified) | 15 | 9 | 41* | 56
COCCCN1C(=O)C(=O)/C(=C(/O)c2ccc(OC)cc2)C12C(=O)N(C)c1ccccc12 (stereo unspecified) | 12 | -8 | 39* | -8
Cc1cc(C)c2c(CN3CCC(C)CC3)cc(=O)oc2c1C | 3 | -3 | 34 | 1
O=C(N/C(=C/c1ccccc1)C(=O)N1CCCCC1)c1ccco1 | 6 | 17 | 1 | 2
CC(C)CN(C(=O)CCC(=O)OCC(=O)N(C)c1ccccc1)c1c(N)n(CC(C)C)c(=O)[nH]c1=O | 5 | 2 | . | 515*
Cc1nn(C)cc1CNC(=O)Nc1cccc(Cl)c1 | 13 | 0 | 40 | 348*
COc1cc2c(cc1NC(=O)c1ccncc1)oc1ccccc12 | 40 | -19 | 13 | 290
CCOc1cc(C(=S)N2CCOCC2)ccc1OC(=O)c1ccccc1 | 10 | -21 | 20 | 1
COC(=O)COc1ccc(/C=N/NC(=O)CN(c2ccccc2OC)S(=O)(=O)c2ccccc2)cc1 | 14 | 5 | 20 | -6
CC1CNc2c(cccc2S(=O)(=O)N[C@@H](CCCN=C(N)N)C(=O)N2CC[C@@H](C)C[C@@H]2C(=O)O)C1 (stereo partly specified) | . | . | -6 | .
CC1(c2nnc(-c3ccccc3)o2)CC(c2cccnc2)=NO1 (stereo unspecified) | 7 | -6 | 2 | -15
COc1cc(/C=N/NC(=O)c2ccncc2)cc2c1OCO2 | -2 | -17 | 18 | 7
O=C(C(=O)c1ccc(O)cc1)c1ccccc1 | -7 | -18 | -2 | 356*
